uPA surface inh – blocks generation of uPA at the cell surface; cell surface uPA generation assay, qHTS; Potency, µM (titrated, usually from 38.3 µM), for the others: top-dose activity change, negative = inhibition, most hits filed as inhibitors; 330,000 compounds, 0.31% hits; active = well fitted inhibition curve with a large enough effect; inconclusive = small, poorly fitted or top-dose-only effect; inactive = no such curve, though single readings can be large or run the other way; tested in mouse RAW 264.7 cells; also: potency is read from the fitted curve at half-maximal effect; % is scaled to controls: 0 for no effect and ±100 for the full control effect; nearly all actives have a fitted effect of over 55% in size
Giardia kill – Giardia lamblia killing; Giardia lamblia trophozoite viability; activity change, % at 7.66 µM, hits read low; 340,000 compounds, 0.15% hits; in the data active = activity change below about -80%; inconclusive = between about -30% and that limit;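 also: parasites exposed to compound for two days anaerobically before the ATP read; % is scaled to controls: 0 for no effect and ±100 for the full control effect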
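Trophozoites 100 cells/well + cpd; 48 hrs, 37 deg C, anaerobic. ATPLite 1-Step added, 15-30 min RT, luminescence read (ATP-based viability).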
SW480 rereplic – DNA re-replication induction in SW480 cells; SW480 DNA re-replication, Hoechst DNA content imaging, 48 h; Potency, µM (titrated, usually from 46.1 µM), for the others: top-dose re-replication activation, actives largely listed as activators; 340,000 compounds, 1.8% hits; AID 624297; also: potency is read from the fitted curve at half-maximal effect; % of control where 0% means no effect; nearly all actives have a fitted effect of over 55% in size
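Quantitative HTS format with DMSO vehicle controls; 48 hr drug incubation at 37 C, then 40 min Hoechst staining and scanning imager measurement at 405 nm excitation.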
MCF10A rerep – DNA re-replication induction in MCF 10a cells | AID 624296 | Potency, µM (highest dose often 46.1 µM), inactives show at the highest dose activity, positive = re-replication, hits mostly activators | MCF 10A DNA re-replication, Hoechst nuclear intensity, 48 h | 350,000 compounds, 2.9% hits; also: potency is read from the fitted curve at half-maximal effect; % of control where 0% means no effect; nearly all actives have a fitted effect of over 50% in size
* hit, by the source's call; ? = inconclusive; / = not tested or not shown. Most compounds without a hit are left out; they make up all but 4.3% or so of the library. Unless noted, calls follow the shape of the dose curve; as a rule, active = well fitted activation curve with a large enough effect; inconclusive = small, poorly fitted or top-dose-only effect; inactive = no such curve, though single readings can be large or run the other way.

SMILES | uPA surface inh | Giardia kill | SW480 rereplic | MCF10A rerep
CCOc1ccc(S(=O)(=O)N2CCN(c3nc(-c4ccccc4)nc4ccccc34)CC2)cc1 | / | -0.8 | / | /
Oc1ccc(-c2nc3ccccc3s2)cc1 | 6.31µM* | -13.4 | -1.5% | -0.9%
CC(C)(C)C1CCC(OCC(O)CN2CCCC2)CC1 (stereo unspecified) | -7.6% | 3.9 | -5.8% | 6.7%
COc1ccc(N2CCN(C(=O)CCS(=O)(=O)c3ccc4c(c3)CCN4C(=O)C3CC3)CC2)cc1 | -52.8% | -27.7 | 5.8µM* | ?
COc1ccc(OC)c(-c2csc(NC(=O)CN3C(=O)C4CCCCC4C3=O)n2)c1 (stereo unspecified) | -1.1% | -7.0 | 27.4% | 12.3%
O=c1c2ccccc2sn1-c1ccc(S(=O)(=O)N2CCOCC2)cc1 | / | -14.6 | / | /
COc1cc(C2NC(=O)NC(c3ccccc3)=C2C(C)=O)c(Cl)cc1OCC(=O)O (stereo unspecified) | 3.2% | 28.2 | 4.11µM* | 7.2%
COc1ccc(-c2nc(CN3CCC(C(=O)N4CCOCC4)CC3)c(C)o2)cc1OC | -0.4% | 4.9 | -0.3% | 0.8%
O=C(CCl)N1CCN(S(=O)(=O)c2ccc3c(c2)OCCCO3)CC1 | ? | 15.2 | ? | 4.11µM*
CCc1nnc(NS(=O)(=O)c2ccc(N/C=C/C(=O)c3ccc(C)cc3)cc2)s1 | -3.6% | -4.6 | -12.4% | 18.4µM*
Cc1cc(C)c2nc(N3CCCC(C(=O)N4CCN(c5ncccn5)CC4)C3)sc2c1 (stereo unspecified) | 3.7% | 7.5 | 14.4% | 14.6µM*
C=C(C(=O)c1ccccc1)C(C)CC(=O)c1ccccc1 (stereo unspecified) | -2.3% | 5.0 | 20.6µM* | ?
COC(=O)C(=C/C(C)=C/c1cccnc1)C(=O)OC | -13.1% | 16.8 | ? | 8.2µM*
CCOC(=O)C1CCN(C(=O)c2cc(S(=O)(=O)N3CCOCC3)ccc2C)CC1 | ? | -9.1 | -7.7% | -3.8%
CC(C)CCCC(C)CCCC(C)CCCCC(C)CCCC(C)CCCC(C)C (stereo unspecified) | / | / | 0.2% | -1.8%
C=CCOc1c(OC)cc(/C=N/Nc2cccc(C(=O)O)c2)c(Br)c1Br | -9.9% | -1.8 | 2.06µM* | 20.6µM*
O=C(CN1c2ccccc2Sc2ccccc21)NNC(=O)Nc1cccc(Cl)c1 | 6.3% | 33.3 | ? | 23.1µM*
CC(CN(C)C)C(C)(O)Cc1ccc(Cl)cc1 (stereo unspecified) | / | / | -2.8% | 5.8%
O=S1c2ccccc2Sc2ccccc21 | 6.1% | -1.2 | -0.4% | 2.3%
Cc1ccccc1NC(=S)NCc1ccc2c(c1)cc(C)n2C | ? | 9.0 | 16.4µM* | ?
Cc1ccc(NC(=O)CCNS(=O)(=O)c2cc(Br)cnc2N)cc1Cl | 7.9% | -9.4 | 6.8% | 18.4µM*
Cc1cc2ccc3ccccc3c2cc1CN(C)C | 0.3% | 3.1 | 7.31µM* | 1.7%
O=C(Nc1ccc(-c2cscn2)cc1)C1CCCN(Cc2ccccc2)C1 (stereo unspecified) | ? | 13.4 | 29.1µM* | ?
Cc1ccc(S(=O)(=O)N[C@H](C(=O)NC2CCC(C)CC2)C(C)C)cc1 (stereo partly specified) | 5.6% | -11.5 | -11.8% | 2.4%
O=C(Nc1ccc(Cl)cc1)N1CCCN(Cc2ccc(F)cc2)C1 | / | 4.5 | ? | 20.6µM*
SMILES | uPA surface inh | Giardia kill | SW480 rereplic | MCF10A rerep
c1ccc2sc(-c3ccncc3)nc2c1 | -5.7% | 20.8 | 5.8% | -0.3%
CCN(CC)c1nc(N)c2c(N)nc3c(c2c1C#N)CC(c1ccccc1)O3 (stereo unspecified) | / | -3.5 | ? | 20.6µM*
Cc1cc(NC(=O)CSc2nnc3c(C)cc4c(C)ccc(C)c4n23)no1 | ? | -4.0 | 20.6µM* | 20.6µM*
COc1cc(C2c3cc4c(cc3OC(NNC(N)=O)C2C)OCO4)cc(OC)c1OC (stereo unspecified) | -9.6% | 5.5 | 1.3µM* | 0.731µM*
COc1ccc(CNCc2ccccc2)cc1COc1ccc(NC(C)=O)cc1 | / | 10.8 | / | /
CCc1cccc(C)c1NC(=S)NCc1ccc2c(c1)cc(C)n2C | -17.1% | 14.9 | 14.6µM* | 14.6µM*
C=CCNC(=O)COC(=O)c1cccnc1Nc1ccccc1F | 2.7% | 2.6 | 1.6% | -0.1%
CCCc1nc2oc3c(Cl)ncnc3c2c2c1CCCC2 | 0.6% | ? | -64.9% | ?
CC(=NNC(=S)N1CC2CCC(CC2)C1)c1cccc(C)n1 | -4.2% | 0.8 | 0.411µM* | ?
Cc1nc2ccc(S(=O)(=O)Nc3cc(-c4nc5cccnc5s4)ccc3C)cc2s1 | ? | -3.3 | 23.1µM* | 0.82µM*
Cc1ccc(OCCN2C(=O)C(=O)c3cc(C)ccc32)cc1 | ? | 7.9 | 13µM* | 7.31µM*
